Screens: PubChem BioAssay, The Scripps Research Institute Molecular Screening Center
HGIII-sPLA2 inh: human group III sPLA2 inhibitors, primary screen, biochemical, QFRET, BODIPY PC-A2 liposome substrate. hit rate 0.56% among 370,000. Group 3 secretory phospholipase A2 (Homo sapiens), Q9NZ20. QFRET BODIPY PC-A2 liposome hydrolysis, fluorescence. inhibition, % at 12.2 µM;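 active means inhibition above mean plus 3 SD of compounds lying within the high and low control bounds, cut at about 19% in these data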;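 further: 0% = median of test compound wells and 100% = no enzyme DMSO wells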
Target sequence (Q9NZ20 whole entry, looked up): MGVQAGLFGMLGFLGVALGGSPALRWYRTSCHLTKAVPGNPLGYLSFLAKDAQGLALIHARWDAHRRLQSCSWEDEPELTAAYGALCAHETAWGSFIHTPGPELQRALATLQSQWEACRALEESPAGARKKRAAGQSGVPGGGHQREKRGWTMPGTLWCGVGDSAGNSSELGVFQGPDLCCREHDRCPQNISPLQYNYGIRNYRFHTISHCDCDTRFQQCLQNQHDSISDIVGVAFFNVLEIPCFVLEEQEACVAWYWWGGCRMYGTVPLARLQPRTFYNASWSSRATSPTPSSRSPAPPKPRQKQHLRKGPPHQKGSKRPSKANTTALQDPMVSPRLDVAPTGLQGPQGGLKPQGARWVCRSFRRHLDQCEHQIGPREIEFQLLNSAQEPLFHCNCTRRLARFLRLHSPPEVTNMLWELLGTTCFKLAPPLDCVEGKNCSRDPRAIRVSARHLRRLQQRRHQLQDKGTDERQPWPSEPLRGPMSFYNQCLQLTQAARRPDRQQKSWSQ
rCAG RNA binder: binders of r(CAG) RNA repeats, primary screen, biochemical, fluorescence | r(CAG) RNA repeat, TO-PRO-1 dye displacement fluorescence | inhibition, % at 3 µM | hit rate 1.3% among 370,000 | AID 651821, 2012;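 active means inhibition above the plate cutoff, the mean of all test compounds on that plate plus 3 SD, cut at about 35% in these data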;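 further: 0% = DMSO alone and 100% = 100 µM mitoxantrone as full dye displacement; higher means more dye released from RNA so lower well fluorescence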
MsrA act: bovine MsrA enzyme activators, primary screen, biochemical, absorbance, HTS; purified bovine MsrA, absorbance read-out; hit rate 0.3% among 360,000; activation, % at 10.6 µM; AID 602163, 2012; Methionine sulfoxide reductase A (Bos taurus); in the data active means activation above about 7.5%;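 further: 0% = vehicle and 100% = reference activator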
MsrA inhibitor: bovine MsrA enzyme inhibitors, primary screen, biochemical, absorbance, HTS; hit rate 0.75% among 360,000; purified bovine MsrA, absorbance read-out; inhibition, % at 15.5 µM; in the data active means inhibition above about 4.5%;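 further: 0% = vehicle wells with enzyme and 100% = reference inhibitor wells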
rCAG binder conf: small molecules binding CAG repeat RNA – biochemical, fluorescence, confirmation | shares compounds with rCAG RNA binder | r(CAG) RNA repeat, TO-PRO-1 dye displacement fluorescence | inhibition, % at 3 µM | hit rate 70% among 4,300 | AID 652065, 2013;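 active means inhibition above a per-plate cutoff, the mean inhibition of sample wells plus 3 SD, cut at about 35% in these data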;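 further: loss of TO-PRO-1 fluorescence as compound displaces dye from 1x1 AA loop RNA; 0% = DMSO only wells and 100% = 100 µM mitoxantrone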
DNA CAG counter: displacement of TO-PRO-1 from CAG DNA duplex, counter-screen for rCAG RNA repeat binder project, biochemical, fluorescence, TO-PRO-1 dye, d(CAG) DNA oligo; inhibition, % at 3 µM; shares compounds with rCAG RNA binder; hit rate 94% among 4,300; AID 652068, 2013; d(CAG) DNA oligo TO-PRO-1 dye displacement;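 active means inhibition above its plate's cutoff, the mean test-well inhibition plus 3 SD, cut at about 4.8% in these data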;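 further: 0% = DNA dye mix with DMSO and 100% = 100 µM mitoxantrone; hits displace the dye from DNA and so lower well fluorescence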
sPLA2 confirm: human group III sPLA2 inhibitors, confirmation, biochemical, QFRET, triplicate; recombinant hGIII-sPLA2, BODIPY PC-A2 QFRET fluorescence; inhibition, % at 12.2 µM; AID 743280, 2014; shares compounds with HGIII-sPLA2 inh; hit rate 34% among 2,000;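 active means mean inhibition across triplicates above the hit cutoff set in the earlier primary screen, cut at about 19% in these data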;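 further: 0% = enzyme with DMSO and 100% = DMSO wells lacking enzyme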
535nm interf: 535nm fluorescence optical interference, confirmation, artefact control for HGIII-sPLA2 inhibitor project, biochemical, QFRET | shares compounds with HGIII-sPLA2 inh | BODIPY FL product fluorescence interference | inhibition, % at 12.2 µM | hit rate 8.5% among 2,000;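 active means average inhibition above the solvent-only control mean plus 3 SD, cut at about 6% in these data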;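 further: 0% = DMSO with substrate plus product and 100% = DMSO with substrate alone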
Starred values were filed as active, the others as inactive. A selection: hits, their analogues and other compounds. The true share with any hit is near 2.8%.

Results for COC(=O)[C@@H](NC(=O)Nc1ccc(OC(F)(F)F)cc1)C(C)C ?
HGIII-sPLA2 inh: 2; rCAG RNA binder: 0; MsrA act: -2; MsrA inhibitor: 1

Results for O=C(CC1C(=O)NCCN1C/C=C/c1ccccc1)NCCc1cccnc1 (stereo not drawn) ?
HGIII-sPLA2 inh: -5; rCAG RNA binder: 2; MsrA act: 0; MsrA inhibitor: 0

How did Cc1cc(C)c(C)c(S(=O)(=O)NCc2ccc(C(=O)N3CCCC3)cc2)c1C do in these assays?
HGIII-sPLA2 inh: -8; rCAG RNA binder: -5; MsrA act: -2; MsrA inhibitor: -1

What do the screens show for `Oc1ccc(/C=N/NC(=S)Nc2cccnc2)cc1O`?
HGIII-sPLA2 inh: 12; rCAG RNA binder: 3; MsrA act: -9; MsrA inhibitor: 4

What do the screens show for `Cc1c(C(=O)O)oc2ccc(S(=O)(=O)N(CC(C)C)CC(C)C)cc12`?
HGIII-sPLA2 inh: -12; rCAG RNA binder: 46*; MsrA act: -4; MsrA inhibitor: 0; rCAG binder conf: 25; DNA CAG counter: 3

What do the screens show for `Cc1nc2ccc(S(=O)(=O)Nc3ccc(-c4nc5cccnc5s4)cc3)cc2s1`?
HGIII-sPLA2 inh: -40; rCAG RNA binder: 53*; MsrA act: -8; MsrA inhibitor: 3; rCAG binder conf: 42*; DNA CAG counter: 12*

Results for Cc1cccc(C)c1N/C=C/c1onc(C)c1[N+](=O)[O-] ?
HGIII-sPLA2 inh: -2; rCAG RNA binder: 1; MsrA act: -12; MsrA inhibitor: 2

How did N#Cc1c(Cl)nsc1NN do in these assays?
HGIII-sPLA2 inh: 20*; rCAG RNA binder: 92*; MsrA act: 1; MsrA inhibitor: 3; rCAG binder conf: 22; DNA CAG counter: 4.8*; sPLA2 confirm: 19; 535nm interf: 14*

How did Cc1ccc(-c2csc(NC(=O)c3ccc(C)o3)n2)cc1 do in these assays?
HGIII-sPLA2 inh: -13; rCAG RNA binder: 4; MsrA act: -1; MsrA inhibitor: 1

What do the screens show for `O=C(O)c1cccc(N/N=C/C2=C(Cl)c3cc(Cl)ccc3SC2)c1`?
HGIII-sPLA2 inh: -7; rCAG RNA binder: 35*; MsrA act: -4; MsrA inhibitor: 0; rCAG binder conf: 80*; DNA CAG counter: 50*

How did O=[N+]([O-])c1cc(Cl)cc(/C=N/NC(=S)Nc2ccc(S(=O)(=O)N3CCOCC3)cc2)c1O do in these assays?
HGIII-sPLA2 inh: 69*; rCAG RNA binder: 98*; MsrA act: -3; MsrA inhibitor: 3; rCAG binder conf: 88*; DNA CAG counter: 63*; sPLA2 confirm: 70*; 535nm interf: 19*

How did Cc1ccc(O)c(N=Cc2cc(Cc3ccccc3)cc([N+](=O)[O-])c2O)c1 do in these assays?
HGIII-sPLA2 inh: 25*; rCAG RNA binder: 46*; MsrA act: -5; MsrA inhibitor: 2; rCAG binder conf: 27; DNA CAG counter: 16*; sPLA2 confirm: 23*; 535nm interf: 7.8*

What do the screens show for `COc1ccc(NC(=O)CN(c2ccc([N+](=O)[O-])cc2)S(=O)(=O)c2ccccc2)cc1`?
HGIII-sPLA2 inh: -27; rCAG RNA binder: 5; MsrA act: -3; MsrA inhibitor: -1
